# Laboratory results reported in PubChem BioAssay AID720553 (National Center for Advancing Translational Sciences (NCATS), 2013).
# In all, about 340,000 compounds went through this assay and about 3,300 (0.97%) were called active. The sample as a whole holds a higher share of actives than the screen did. A number with no mark means an inactive call.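 The calls were made as follows: active = maximum activity change below -70%; inconclusive = maximum activity change from -70% to -50%; inactive = maximum activity change above -50%.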
# Test system: Potassium voltage-gated channel subfamily H member 2, brain isoform KCNH2 3.1 (human)
# Assay: qHTS for Inhibitors of KCHN2 3.1: Mutant qHTS
# Conditions: U2OS KCNH2 3.1, thallium flux FluxOr; stronger effect = lower value
# How it was run: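 Measured as rate of thallium-driven FluxOr signal in transduced U2OS cells carrying the 3.1 channel, read kinetically for 2 min upon stimulation; values are rate constants scaled to DMSO control wells.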
# % is scaled to controls: 0 for no effect and ±100 for the full control effect.
row,Structure (SMILES),activity change
1,Cc1ccc(C(=O)NNc2ncnc3ccccc23)cc1,-135% (active)
2,CCOC(=O)N1CCN(C(=O)C2CCN(S(=O)(=O)c3cc(Cl)ccc3OCC)CC2)CC1,-0.753%
3,CCCCN1CC(C)(C)[C@H](CC(=O)Nc2ccc(Br)cc2)C1=O,5.46%
4,COC(=O)C[C@H]1C[C@@H]2c3cc(N(C)C)ccc3O[C@@H]2[C@H](CO)O1,2.06%
5,COc1ccc(SC[C@H](Cc2ccccc2)N2CCN(CCc3ccccc3)CCC2=O)cc1,-105% (active)
6,COc1ccc2nc(-c3ccccn3)ccc2c1,6.65%
7,COC(=O)[C@H](Cc1ccccc1)NC(=O)N1CC(C)OC(C)C1 (stereo partly specified),-5.69%
8,C/C(=C\c1ccco1)CN1CCC(N2CCC(C(=O)N3CCOCC3)CC2)CC1,-81.6% (active)
9,CC(=O)Nc1ccc(C=Cc2ccc([N+](=O)[O-])cc2)cc1,-16.2%
10,COc1ccc(C[C@H]2CN3C(=NC[C@H]3C)N2CCNC(=O)CCC2CCCCC2)cc1,-109% (active)
11,O=C(CSc1nnc(-c2ccccn2)n1-c1ccccc1)Nc1ccc2c(c1)OCO2,2.89%
12,OCCC1CN(Cc2ccc(Oc3ncccn3)cc2)CCN1CCc1ccccc1 (stereo unspecified),-3.13%
13,CCN(CC)C(=O)C1=C(C)N(Cc2ccc(F)cc2)C(=O)C(CC(=O)NC2CCCC2)C1 (stereo unspecified),-23.9%
14,O=Nc1c(O)cc(O)c2ccccc12,4.37%
15,CCn1c(-c2cccnc2Cl)nc2cc(C)c(C)cc21,1.97%
16,O=C(NCCS(=O)(=O)N1CCN(c2ccccc2)CC1)c1cc(=O)c2ccccc2o1,5.39%
17,CCCNC(=O)c1ccc(N2CCC3(CC2)CC(c2ccc(Cl)cc2)=NO3)c([N+](=O)[O-])c1,-83.7% (active)
18,Cc1cccc(S(=O)(=O)N(C)C[C@@H]2OCc3cnnn3CCCC(=O)N([C@H](C)CO)C[C@@H]2C)c1,15.7%
19,Cc1ccc([C@H]2C[C@H](O)[C@@H](n3cc(COC(=O)c4ccccc4)nn3)CN2CC2CCCCC2)cc1,1.72%
20,Cc1cccc(C(=O)OCC(=O)Nc2sccc2C(N)=O)c1C,0.26%
21,CC1CCc2[nH]c3ccc(C(=O)N(C)CC(=O)Nc4cccc(F)c4)cc3c2C1 (stereo unspecified),13.3%
22,COc1ccc([C@H]2N[C@]3(CCCN(CC4CCCCC4)C3=O)[C@H]3C(=O)N(C)C(=O)[C@@H]23)cc1,4.21%

row,Structure (SMILES),activity change
1,CC(C)=CCCC(C)CN1CCC(n2nccc2NC(=O)c2ccccc2)CC1 (stereo unspecified),-34.5%
2,CCN(CC)CCN(C(=O)c1ccc2c(c1)CCCC2)c1nc2c(OC)cccc2s1,-48.3%
3,O=C(Nc1ccc(F)c([N+](=O)[O-])c1)C1CC(=O)N(Cc2ccccc2)C1 (stereo unspecified),-5.91%
4,COc1ccc(CN2C(=O)C(CC(=O)NCCCCc3ccccc3)CC(C(=O)N3CCOCC3)=C2C)cc1 (stereo unspecified),-14.3%
5,COc1ccc(-n2cc(CN(C)Cc3n[nH]c(=O)[nH]3)c(-c3cccc(F)c3)n2)cc1,-14.7%
6,C[C@H](O)[C@@H]1C(=O)N2CCc3c([nH]c4ccccc34)[C@@H]2C[C@@H]1N(C)C(=O)Nc1ccc(F)cc1,-6%
7,O=C(COC(=O)c1ccc(F)cc1)Nc1ccc2c(c1)OCO2,-1.18%
8,Cn1cc(CN2CCC(C(O)CCc3ccccc3)CC2)c(-c2ccccc2F)n1 (stereo unspecified),-8.61%
9,COc1ccccc1NC(=O)C1=C(C)Nc2nc3ccccc3n2C1c1cccs1 (stereo unspecified),1.01%
10,Cc1ccc(C(c2nnnn2CS(=O)(=O)c2ccc(C)cc2)N2CCC(C)CC2)cc1 (stereo unspecified),-72.8% (active)
11,Cc1ccc(CCNC(=O)CN2C(=O)CSc3ccc(S(=O)(=O)N4CCOCC4)cc32)cc1,4.19%
12,O=C(c1ccc(OC2CCN(C/C=C/c3ccc(F)cc3)CC2)cc1)N1CCCCC1,-73.2% (active)
13,CCn1c(CSCc2c(Cl)cccc2Cl)n[nH]c1=S,-10.5%
14,CC1=C(C(=O)N(C)C)CC(CC(=O)NCCN2CCOCC2)C(=O)N1Cc1ccccc1 (stereo unspecified),-16.9%
15,N=c1n(Cc2ccc(Cl)cc2)c2ccccc2n1CC(O)c1ccco1 (stereo unspecified),-89.6% (active)
16,C[C@H]1CN([C@@H](C)CO)C(=O)c2cc(-c3ccccc3F)cnc2O[C@H]1CN(C)C(=O)C1CCOCC1,-1.4%
17,Cc1cc(/C=C2/SC(=O)N(CC(=O)OC(C)C)C2=O)c(C)n1C,-7.88%
18,CNC(=O)C1CCN(S(=O)(=O)c2c(C)noc2/C=C/c2cccc(C)c2)CC1,-0.856%
19,O=C(c1ccc(N2CCCC2=O)cc1)N1CCN(c2ccc(C(F)(F)F)cc2[N+](=O)[O-])CC1,6.83%
20,NC(CSC(c1ccccc1)(c1ccccc1)c1ccc(-c2ccccc2)cc1)C(=O)O (stereo unspecified),-0.906%
21,COc1ccc(S(=O)(=O)N2CCC(C(=O)NCCC(=O)Nc3ccccc3OC)CC2)cc1,7.34%
22,N#Cc1cccc(NC(=O)CCC2CCCC2)c1,-4.75%

row,Structure (SMILES),activity change
1,CC(C)C1CCN(C(=O)C2CCC(=O)N(C3CCCCCC3)C2)CC1 (stereo unspecified),-5.43%
2,CC1CCC2(CC1)NC(=O)N(CC(=O)NCc1ccco1)C2=O (stereo unspecified),15.5%
3,O=C(Nc1ccc2c(c1)nc1n2CCCCC1)c1cc(S(=O)(=O)N2CCOCC2)ccc1Cl,-83.4% (active)
4,O=C(NCCOc1ccccc1)c1ccccc1F,2.92%
5,COc1ccc(-c2nn(-c3ccccc3)cc2CN2CCCO2)c(F)c1,4.37%
6,CCNC(=O)COc1cc(C)c(Br)c(C)c1,-198% (active)
7,O=C(OCc1ccccc1)N1CCC2CC1c1ccc(-c3ccc4c(c3)OCO4)cc12 (stereo unspecified),6.28%
8,CCN1C(=O)[C@H]2[C@@H](c3ccccc3)N[C@]3(CCCN(Cc4ccc(C)cc4)C3=O)[C@H]2C1=O,28.9%
9,Cc1onc(-c2ccccc2)c1-c1nnc(COC(=O)c2ccc(N(C)C)cc2)o1,-2.8%
10,O=C1C=C(c2cccc(Cl)c2)C[C@@H](c2ccc(F)cc2)C1,2.02%
11,Cc1nc(N2CCN(c3ccccn3)CC2)c2c(C)c(C(=O)Nc3ccc(F)cc3)sc2n1,-101% (active)
12,OC(COc1ccccc1)CN1CCN(c2cccc(Cl)c2)CC1 (stereo unspecified),-33.9%
13,CC1(C)Cc2cccc(OCC(=O)NCc3ccccc3)c2O1,0.403%
14,Cc1ccc(CN2CCC(n3nccc3NC(=O)CCCc3ccccc3)CC2)o1,3.89%
15,Cn1c(=N)n(CC(O)c2cccs2)c2ccccc21 (stereo unspecified),-1.02%
16,Cc1cc(-c2ccc(C)c(S(=O)(=O)Nc3ccc(S(N)(=O)=O)cc3)c2)on1,6.07%
17,CC(C)C1C2=C(CC(C)(C)CC2=O)ON1c1ccccc1 (stereo unspecified),-4.1%
18,COc1cccc(N2CC(NS(=O)(=O)c3ccc(Cl)cc3)CC2=O)c1 (stereo unspecified),25.6%
19,O=C(Nc1c(-c2ccccc2)nc2c(Br)cc(Br)cn12)c1ccco1,-72.2% (active)
20,C[C@H]1CN([C@@H](C)CO)C(=O)CCCn2cc(nn2)CO[C@@H]1CN(C)S(=O)(=O)c1ccccc1C#N,-13.5%
21,CCCS(=O)(=O)N1CCC(CCOc2ccccc2)(C(=O)OCC)CC1,-4.06%
22,CCCn1c(C(Cc2ccccc2)NC(=O)COC)nc2ccccc21 (stereo unspecified),-1.15%

row,Structure (SMILES),activity change
1,Nc1cccc(OCCCCCOc2cccc(N)c2)c1,-1.75%
2,CC(C)Oc1ccc(/C=N/NC(=O)c2nnn(-c3nonc3N)c2CN(C)C2CCCCC2)cc1,-81.3% (active)
3,Cc1cc(C)c2cc(C#N)c(N3CCNCC3)nc2c1,15.5%
4,O=C(Nc1ccnn1C1CCN(Cc2cccc(OCCO)c2)CC1)C1CCCC1,5.49%
5,CC(C)NC(=O)Nc1ccc2c(c1)C(=O)N([C@H](C)CO)C[C@H](C)[C@@H](CN(C)Cc1ccc(C(F)(F)F)cc1)OCCCC[C@@H](C)O2,-29.9%
6,COc1cccc(CC2(CO)CCCN(Cc3nc(-c4cccs4)oc3C)C2)c1 (stereo unspecified),-14.6%
7,CCOC(=O)C1(CCOc2ccccc2)CCN(Cc2cc(OC)cc(OC)c2)CC1,-108% (active)
8,COCOCCn1cc(CN2CCS(=O)(=O)N(Cc3ccc(-c4cccc(N(C)C)c4)cc3)C(CC(C)C)C2=O)nn1 (stereo unspecified),-1.27%
9,CCOc1ccc(CC(=O)NC2CCN(Cc3ccccc3)CC2)cc1,19.9%
10,O=C(CN1CCN(c2ccccc2)CC1)Nc1ccc(F)cc1,0.316%
11,N#CCSc1ccccc1NC(=O)CN1C(=O)NC(CCc2ccccc2)C1=O (stereo unspecified),0.381%
12,CC1CN(C(=O)CCC(=O)NCc2cccnc2)c2ccccc2O1 (stereo unspecified),27.3%
13,CC1=C(C(=O)OCC2CCCCC2)C(c2ccc(F)cc2)NC(=O)N1 (stereo unspecified),-100% (active)
14,O=C(NCCOc1ccccc1)N1[C@H]2CC[C@@H]1C=C(c1ccc(F)cc1OCc1ccccc1)C2,-21.8%
15,CCOC(=O)c1c(NC(=O)COC(=O)c2ccc(S(=O)(=O)C(F)F)cc2)sc(C(=O)N(C)C)c1C,-12.2%
16,O=C(CCc1ccc(O)cc1)NN=Cc1cc(Br)ccc1O,1.97%
17,Cc1ccc(OCc2n[nH]c(=S)n2-c2ccccc2)cc1,-4.15%
18,NC(=O)Cc1nc2scc(-c3ccc(Cl)cc3)c2c(=O)[nH]1,-145% (active)
19,NC(=S)NN=Cc1ccc(OC(=O)COc2cc(Cl)c(Cl)cc2Cl)cn1,-0.923%
20,COc1cc2[nH]c(=O)n(Cc3ccc(C(=O)NC4CCN(Cc5ccccc5)CC4)cc3)c(=O)c2cc1OC,-8.47%
